Bioassay records from PubChem.
FLuc counter: firefly luciferase modulation, counter-screen for miR-21 project; Potency, µM (series often up to 57.5 µM), most hits filed as inhibitors; 360,000 compounds, 6.9% hits; purified FLuc, Km substrates, luminescence inhibition; AID 588342; P08659; note: nearly all actives have a fitted effect of over 55% in size
Target sequence (P08659 whole entry, looked up): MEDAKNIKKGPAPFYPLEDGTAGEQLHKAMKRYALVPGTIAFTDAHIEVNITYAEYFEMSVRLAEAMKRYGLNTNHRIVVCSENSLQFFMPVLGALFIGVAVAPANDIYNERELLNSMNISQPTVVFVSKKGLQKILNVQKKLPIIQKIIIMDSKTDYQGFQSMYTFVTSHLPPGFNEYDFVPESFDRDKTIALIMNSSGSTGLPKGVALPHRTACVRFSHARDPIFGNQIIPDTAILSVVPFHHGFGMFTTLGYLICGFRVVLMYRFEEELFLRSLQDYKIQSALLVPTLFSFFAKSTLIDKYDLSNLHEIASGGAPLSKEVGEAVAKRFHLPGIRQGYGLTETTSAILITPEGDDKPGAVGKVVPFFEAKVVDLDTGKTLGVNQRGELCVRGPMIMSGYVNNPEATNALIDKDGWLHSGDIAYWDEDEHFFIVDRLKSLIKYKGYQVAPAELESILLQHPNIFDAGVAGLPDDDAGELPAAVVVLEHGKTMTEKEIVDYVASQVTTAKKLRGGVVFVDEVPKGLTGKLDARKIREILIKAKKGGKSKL
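Biochemical qHTS of compounds, final roughly 60 µM downward over six points, against 10 nM purified firefly luciferase using Km concentrations of substrates (10 uM D-luciferin, 10 uM ATP) in Tris acetate pH 7.5 buffer; luminescence output.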
NPC1 promoter act: NPC1 promoter activation; Huh7 NPC1 promoter luciferase reporter, 24 h; Potency, µM (highest dose often 9.22 µM), usual class: activators; 320,000 compounds, 2.4% hits; AID 485313; note: nearly all actives have a fitted effect of over 60% in size
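Cells: Huh7 expressing luciferase under the NPC1 promoter, 1500/well. Seeded 2 h, compound added, incubated 24 h at 37 °C. Luciferase reagent, 10 min ambient, then luminescence.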
Rab9 promoter act: activators of Rab9 promoter | Huh7 Rab9 promoter-luciferase reporter, luminescence, 24 h | Potency, µM (highest dose often 9.22 µM), actives largely listed as activators | 320,000 compounds, 2.8% hits | AID 485297; note: nearly all actives have a fitted effect of over 60% in size
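Cells were plated at 1500 per well in reduced-serum medium with 10% FBS and left 2 h. Compound in DMSO was then added for 24 h at 37 °C. Reporter signal was read by luminescence after 10 min with luciferase detection reagent.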
ELG1 genotoxic: inducers of genotoxicity in HEK293T ELG1-luciferase cells; HEK293T ELG1-luciferase reporter, luminescence, 16 h; Potency, µM (top dose mostly 46 µM), usual class: activators; 330,000 compounds, 1.3% hits; AID 504466; note: nearly all actives have a fitted effect of over 60% in size
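Luminescence read-out: rising ELG1-luciferase signal, reflecting elevated ELG1 protein under genetic stress, flags genotoxic compounds. Cells were treated for 16 hr at 37 °C before ONE-Glo detection.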
SMN2 splice up: enhancers of SMN2 splice variant expression; HEK293 SMN2-luciferase splicing reporter, luminescence, 30-36 h; Potency, µM (doses to about 46.1 µM), actives largely listed as activators; 210,000 compounds, 2.8% hits; note: nearly all actives have a fitted effect of over 55% in size
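HEK293 cells carry an SMN2 minigene-luciferase reporter in which exon 7 inclusion puts luciferase in frame. Cells were seeded at 2000 cells/well, attached for 10-12 hours, then exposed to compounds for 30-36 hours at 37C before ONE-Glo luminescence.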
Of the large screens only hits and unclear results are named; the others gave an inactive call. Sampled rows, rich in hits. Any-hit rate of the full collection: about 7.5%. Calls come from the whole dose curve; as a rule, active = well fitted curve in the direction sought with a large enough effect; inconclusive = small, poorly fitted or top-dose-only effect, or another doubt; inactive = no such curve, though single readings can be large; an effect the other way counts as inactive or inconclusive.

Cc1ccc(NS(=O)(=O)c2ccc(C(=O)NCc3cccnc3)cc2)cc1	FLuc counter 21µM, ELG1 genotoxic inconclusive (no result: SMN2 splice up)
COc1ccc(C(=O)C2CCN(C(=O)Nc3ccc(C)cc3)CC2)cc1	FLuc counter 4.8µM (no result: SMN2 splice up)
CCOc1ccc(CC(=O)Nc2sc(Cc3ccccc3)c(C)c2C(N)=O)cc1OCC	none
O=C(Nc1nc(-c2ccccn2)cs1)c1ccc(Cl)s1	FLuc counter 17µM
Cc1noc(C)c1COc1ccc(C(=O)OCC(=O)Nc2c(C)n(C)n(-c3ccccc3)c2=O)cc1	none
COc1ccc(NC(=O)Cn2c(=O)n(Cc3ccc4c(c3)OCO4)c(=O)c3ccc(C(=O)NC4CCCCC4)cc32)cc1	none (no result: NPC1 promoter act, Rab9 promoter act, ELG1 genotoxic)
COc1cc(OC)c(OC)cc1/C=N/N(C)c1ccccc1	none
Cc1cc(C(=O)Nc2ccccn2)no1	FLuc counter inconclusive, NPC1 promoter act inconclusive, Rab9 promoter act inconclusive, ELG1 genotoxic inconclusive, SMN2 splice up 11µM
Cc1occc1C(=O)Nc1ccc2c(c1)OCCO2	FLuc counter 8.49µM, NPC1 promoter act 3.16µM, Rab9 promoter act 1.26µM, ELG1 genotoxic inconclusive, SMN2 splice up inconclusive
Cc1ccc(-c2cc3ncc(C(=O)c4cc([N+](=O)[O-])ccc4O)cn3n2)cc1	FLuc counter 9.53µM (no result: NPC1 promoter act, Rab9 promoter act, ELG1 genotoxic)
COc1ccc(CNC(=O)CN2C(=O)COc3ccc(S(=O)(=O)N4CCCC4)cc32)cc1	none (no result: SMN2 splice up)
COCCCN(C(C)=O)c1nc(-c2ccccc2)cs1	FLuc counter inconclusive, Rab9 promoter act inconclusive, ELG1 genotoxic 13µM (no result: SMN2 splice up)
CCn1cc(-c2cc(C(=O)O)c3ccccc3n2)cn1	FLuc counter 2.69µM
O=C(Cc1cccc2ccccc12)Nc1ccccc1C(=O)O	FLuc counter 27µM, ELG1 genotoxic inconclusive, SMN2 splice up inconclusive
C=CCSc1nnc(-c2ccc(Cl)cc2Cl)o1	FLuc counter 1.35µM, NPC1 promoter act 0.708µM, Rab9 promoter act 0.447µM, ELG1 genotoxic inconclusive, SMN2 splice up inconclusive
O=C(O)CNC(=O)CCn1nnc2ccccc2c1=O	none (no result: SMN2 splice up)
COC(=O)CC1C(=O)NCCN1C(=O)CSc1nc2ccccc2o1 (configuration not stated)	none
COc1ccc(S(=O)(=O)N2CCC(C(=O)Nc3ccc(S(=O)(=O)N4CCCC4)cc3)CC2)cc1OC	none (no result: SMN2 splice up)
CCOC(=O)CSc1nc(C)c2ccccc2n1	FLuc counter inconclusive
CC(C)(C)c1nc(Sc2ccc([N+](=O)[O-])cn2)n[nH]1	NPC1 promoter act inconclusive (no result: SMN2 splice up)
CCOC(=O)c1c(C)n(C)c2cc(-c3ccc(F)cc3)c(O)cc12	none (no result: SMN2 splice up)
Cc1cc2cc(CNC(=O)CCC(=O)O)ccc2[nH]1	none
COCCN1CCN(c2c3c(nc4cc(-c5cccc(F)c5)nn24)CCC3)CC1	none
COc1ccc(/C=C/C(=O)Nc2cccnc2Cl)cc1	FLuc counter 5.36µM, NPC1 promoter act 2µM, Rab9 promoter act 2.51µM, ELG1 genotoxic 9.2µM (no result: SMN2 splice up)
O=S(=O)(Nc1ccc(N2CCCCC2)cc1)c1ccc(F)c(F)c1	none
C/C=C/c1ccc(OCC(=O)OCc2csc(Nc3ccc(C)cc3)n2)c(OC)c1	FLuc counter 12µM, NPC1 promoter act inconclusive, Rab9 promoter act inconclusive, SMN2 splice up 11µM
CC1CCCC(NC(=O)c2cc(S(=O)(=O)N3CCOCC3)ccc2F)C1C (configuration not stated)	none (no result: SMN2 splice up)
Cc1cccc2nc(CSCc3ccco3)cn12	FLuc counter 7.57µM, NPC1 promoter act 1.12µM, Rab9 promoter act 2.24µM, ELG1 genotoxic inconclusive, SMN2 splice up 11.2µM
O=C(Nc1nc(-c2cccs2)c(C(=O)C(F)(F)F)s1)c1ccco1	FLuc counter inconclusive
Cc1ccccc1OCC(=O)OCC(=O)Nc1ccc2c(c1)OCCO2	none (no result: FLuc counter, SMN2 splice up)
COc1ccc2[nH]cc(CCN=C(NC(=O)c3ccccc3F)Nc3nc(C)cc(C)n3)c2c1	SMN2 splice up 35µM (no result: NPC1 promoter act, Rab9 promoter act, ELG1 genotoxic)
